This is part of a sample that, as a whole, favours compounds with a hit. Of some 83,000 tested, about 20% had one in any assay.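 The test compound was applied at a single concentration to cells in 96-well plates for 48 hours, and percent growth was recorded.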 The source made the active and inactive calls. The calls were made as follows: active = growth percent below 10; inactive = the rest.
Key:
Test in all cases: NCI-60 one-dose screen, 48 h (100 = growth as untreated, 0 = no growth, -100 = all killed)
Details in all cases: 10 µM unless noted
[1] = tested on: T-47D breast
[2] = tested on: BT-549 breast
[3] = tested on: MDA-MB-435 melanoma
[4] = tested on: SW-620 colon
[5] = tested on: MCF7 breast
[6] = tested on: HCT-116 colon
[7] = tested on: HCC-2998 colon
[8] = tested on: KM12 colon

Measured: growth

CC(=O)c1c(C)nc(-c2cc(C)cc(Cl)c2)nc1-c1cccc(Oc2ccccc2)c1
inactive: [1] 72.3% | [2] 64.3% | [4] 25.7% | [5] 43.5% | [6] 30.5% | [7] 77.6% | [8] 30.7%
active: [3] -4.76%

C#CCNC(=S)N/N=C(\C)c1ccccn1
inactive: [1] 24.1% | [3] 33.1% | [4] 34.3% | [7] 35.1% | [8] 23.5%
active: [2] -2.53% | [5] 4.54% | [6] 1.22%

CNCc1cccc2c1OCCOCCOCCC(C)S(=O)(=O)c1ccc(cc1)-c1cnc(N)c(n1)C(=O)N2 (configuration not stated)
active: [6] -2.15%
inactive: [1] 32.8% | [2] 43.9% | [3] 42.8% | [4] 27.6% | [5] 37.9% | [7] 79% | [8] 47.5%

O=C(C=P(c1ccccc1)(c1ccccc1)c1ccccc1)CCl
active: [1] -73.8% | [2] -11.3% | [3] -98.6% | [4] -50.7% | [5] -16.6% | [6] -70.2% | [7] -21.6% | [8] 1.36%

CC1=C(C(=O)Nc2ccc(F)cc2)C(c2ccccc2)C2=C(CC(C)(C)CC2=O)N1 (configuration not stated)
inactive: [1] 63.6% | [2] 91.1% | [3] 90.3% | [4] 89.7% | [5] 67.1% | [6] 73.6% | [7] 103% | [8] 84.5%

CC[C@H](Nc1nc(N)nc(N)c1Cl)c1nc2cccc(NCc3ccc(C(=O)NO)cc3)c2c(=O)n1-c1ccccc1
active: [1] 6.8% | [3] -51.2% | [6] -63.6% | [7] -14.4% | [8] -38.3%
inactive: [2] 37.4% | [4] 19.9% | [5] 13%

CCN(CC)CCCCCCCNc1cc(OC)cc2c(C)ccnc12
inactive: [1] 53.6% | [2] 82.6% | [3] 98.6% | [4] 88.6% | [5] 27.2% | [6] 70.9% | [7] 90.9% | [8] 89.9%

CCc1ccc(-c2ccc(NC3CCCCCC3)nn2)cc1S(N)(=O)=O
inactive: [1] 103% | [2] 103% | [3] 106% | [4] 98.8% | [5] 95.2% | [6] 103% | [7] 102% | [8] 110%

c1ccc(C(Nc2ccccn2)(c2ccccc2)c2ccccc2)cc1
inactive: [1] 72.7% | [2] 99.2% | [3] 96.5% | [4] 84.4% | [5] 62.4% | [6] 65.7% | [7] 82.6% | [8] 71.9%

O=c1[nH]cnc2nc[nH]c12
inactive: [1] 111% | [2] 105% | [3] 93.5% | [4] 105% | [5] 95.4% | [6] 98.1% | [7] 101% | [8] 196%

COc1cccc(/C=N/N=C(N)N)c1
inactive: [1] 97.5% | [2] 114% | [3] 114% | [4] 98% | [5] 100% | [6] 99.9% | [7] 107% | [8] 96.4%

CC(=O)c1ccc(Nc2nc(Cl)nc(Oc3c(Cl)cccc3Cl)n2)cc1
inactive: [1] 79.8% | [2] 84.7% | [3] 89.9% | [4] 88.6% | [5] 74.9% | [6] 84.9% | [7] 106% | [8] 98%

CC(=O)Nc1ccc(Cl)cc1Cl
inactive: [1] 103% | [2] 120% | [3] 96% | [4] 116% | [5] 100% | [6] 105% | [7] 106% | [8] 112%

O=C1/C(=C\c2cccn2Cc2ccc(Cl)cc2)c2ccccc2N1c1c(Cl)cccc1Cl
inactive: [1] 25.1% | [2] 94.5% | [3] 106% | [4] 91.5% | [5] 12.8% | [6] 77% | [7] 79.8% | [8] 54.3%

N#Cc1nc(-c2ccc(Cl)cc2)cc(-c2ccc(Nc3nc(N4CCCCC4)nc(N4CCCCC4)n3)cc2)c1N
inactive: [1] 100% | [2] 99.2% | [3] 106% | [4] 99.3% | [5] 99.6% | [6] 102% | [7] 112% | [8] 107%

CS(=O)(=O)Nc1cc(-c2cc3ncc(C#N)c(Nc4ccc(Oc5ccccc5)c(Cl)c4)c3s2)cnc1Cl
inactive: [1] 15.8% | [2] 51% | [3] 67.4% | [4] 48% | [5] 26.5% | [6] 45.1% | [7] 64.5% | [8] 56.8%

CCn1c(CN2CCN(Cc3ccccc3)CC2)nc2cc(NC(=O)c3cccs3)ccc21
active: [1] -62.5% | [2] -30.9% | [3] -89% | [4] -82.8% | [5] -88.1% | [6] 0.264% | [7] -88.9% | [8] -93.5%

O=C(/C=C/c1ccccc1)C(Br)C(Br)c1ccccc1 (configuration not stated)
inactive: [7] 51.8%
active: [1] -36.6% | [2] -60.8% | [3] -68.7% | [4] -53.1% | [5] -48.3% | [6] -94.2% | [8] 8.19%

COc1cccc(NC(=O)[C@H](C(C)C)n2c(=O)[nH]c3ccccc3c2=O)c1
inactive: [1] 91.1% | [2] 102% | [3] 108% | [4] 103% | [5] 98.2% | [6] 113% | [7] 96.3% | [8] 104%

Cc1cc(C)c2c(n1)sc1c(Nc3ccc(OCc4ccccc4)cc3)ncnc12
inactive: [1] 95.7% | [2] 102% | [3] 107% | [4] 101% | [5] 93.2% | [6] 103% | [7] 96.1% | [8] 94.2%

CSC1=NC(=Nc2c(C)cccc2C)C2(CCC(C(C)(C)C)CC2)N1c1ccc(Cl)cc1 (configuration not stated)
inactive: [1] 89.9% | [2] 81.4% | [3] 36.5% | [4] 28.6% | [5] 43% | [6] 22.4% | [7] 44.3% | [8] 39.9%

FC(F)(F)c1ccc(/C=N/Nc2nnc3n2N=C(c2ccc(Cl)cc2)CS3)cc1
inactive: [1] 65.5% | [2] 58.2% | [3] 70.8% | [4] 77.6% | [5] 61.2% | [6] 32.8% | [7] 98.7% | [8] 76.9%

N#Cc1nc(-c2cccc(Br)c2)cc(-c2ccc(Nc3nc(N4CCCCC4)nc(N4CCCCC4)n3)cc2)c1N
active: [1] -52.6% | [2] -69.5% | [3] -91.7% | [4] -42.3% | [5] 6.98% | [6] -60.4% | [8] -1.24%
inactive: [7] 18.2%

C[C@]12CCc3nc(Nc4ccc(O)cc4)sc3C1=CC[C@@H]1[C@@H]2CC[C@]2(C)/C(=N/NC(N)=S)CC[C@@H]12
active: [1] -31.6% | [2] 9.89% | [3] -68.5% | [4] -62% | [5] -35% | [6] -81% | [7] -18.2% | [8] -64.9%

O=[N+]([O-])c1cccc([I+]c2ccccc2)c1
inactive: [1] 50.1% | [2] 63.3% | [3] 72.7% | [4] 40% | [5] 37.6% | [6] 47.7% | [7] 67.2% | [8] 60.5%

COc1ccc2nc(NC(=O)/C(=C/c3cc(OC)c(OC)c(OC)c3)c3ccc(OC)c(OC)c3)sc2c1
inactive: [1] 74.4% | [2] 101% | [3] 101% | [4] 102% | [5] 87.1% | [6] 96.3% | [7] 113% | [8] 101%

COC(=O)C(C)NC1=C(Cl)C(=O)C(NC(C)C(=O)OC)=C(Cl)C1=O (configuration not stated)
inactive: [1] 96.6% | [2] 99.4% | [3] 75.7% | [4] 104% | [5] 82.2% | [6] 97.9% | [7] 106% | [8] 96.8%

CCOc1cccc(/C=N/NC(=O)c2ccc(Nc3ccnc(C(F)(F)F)c3)cc2)c1O
inactive: [2] 14.6% | [3] 40.2% | [4] 32.1% | [7] 35.3% | [8] 24.8%
active: [1] 3.07% | [5] -1.78% | [6] 7.55%

Fc1ccc2c(CN3CCO[C@H](COc4cccc(Cl)c4)C3)c[nH]c2c1
inactive: [1] 37.5% | [2] 57.7% | [3] 50% | [4] 59.7% | [5] 20.3% | [6] 28.8% | [7] 96.9% | [8] 38.9%

Reference: PubChem BioAssay (NCI)
